Screening data: PubChem, National Center for Advancing Translational Sciences (NCATS)
An excerpt weighted towards active compounds, which were near 19% of everything screened.
RORg inh: ROR gamma (mouse) transcription inhibition. P51450. Drosophila S2 Gal4-RORgamma UAS-luciferase reporter, 20 h. Potency, µM (highest dose often 53.6 µM), usual class: inhibitors. actives 5.4% (n = 310,000). AID 2551; note: nearly all actives have a fitted effect of over 60% in size
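Compounds are pin-transferred onto Drosophila Schneider cells expressing a copper-inducible Gal4–ROR gamma transactivation domain fusion. After 1 hr, copper sulfate is added to 700 uM final; luciferase is read 20 hr later.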
TDP1 block: inhibitors of human tyrosyl-DNA phosphodiesterase TDP1 | recombinant TDP1, AlphaScreen DNA substrate cleavage | Potency, µM (series often up to 130 µM), most hits filed as inhibitors | actives 0.28% (n = 350,000) | AID 485290; note: nearly all actives have a fitted effect of over 40% in size
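Here, a 5' biotin and 3' phosphotyrosine-FITC DNA oligonucleotide reports Tdp1 activity: intact substrate bridges AlphaScreen beads, while cleavage leaves a 3' phosphate and drops signal. All incubations at room temperature.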
DT40 TDP1 CPT: DT40-hTDP1 cell growth loss with CPT | chicken DT40 Tdp1-/-;hTDP1 cells + 20 nM CPT, ATP luminescence, 48 h | Potency, µM (series often up to 46.2 µM), usual class: inhibitors | actives 12% (n = 420,000) | AID 686979; note: nearly all actives have a fitted effect of over 55% in size
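Chicken DT40 Tdp1-/- cells stably complemented with human TDP1 were seeded at 400 cells/well in medium containing 20 nM camptothecin, exposed to pin-transferred compounds, and grown at 37 °C for at least 48 hr. Viability was read as ATP luminescence.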
VP16 counter: counter-screen for ROR gamma inhibitors: Gal4-VP16 reporter. actives 3.5% (n = 310,000). Drosophila S2 Gal4-VP16 UAS-luciferase, luminescence, 20 h. Potency, µM (series often up to 53.6 µM), usual class: inhibitors;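 note: Gal4-VP16 expression switched on by copper sulfate through the metallothionein promoter; nearly all actives have a fitted effect of over 50% in size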
TDP1 cell noCPT: qHTS for Inhibitors of human tyrosyl-DNA phosphodiesterase 1 (TDP1): qHTS in cells in absence of CPT | DT40 Tdp1-/- hTDP1 cells, no CPT, ATP luminescence, 48 h | Potency, µM (top dose mostly 46.2 µM), hits mostly inhibitors | actives 15% (n = 420,000); note: nearly all actives have a fitted effect of over 55% in size
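Growth of hTDP1-complemented DT40 Tdp1-knockout cells is measured by ATP luminescence after at least 48 hr compound exposure at 37 °C, with DMSO substituting for the 20 nM CPT used in the parallel screen.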
Large screens that a line does not name were inactive. Calls come from the whole dose curve; as a rule, active = well fitted curve in the direction sought with a large enough effect; inconclusive = small, poorly fitted or top-dose-only effect, or another doubt; inactive = no such curve, though single readings can be large; an effect the other way counts as inactive or inconclusive.

Fc1ccc(F)c(CN2CCN(c3ncccn3)CC2)c1	none
CCCOc1ccc(CNC(=O)c2ccc3c(c2)N(CC)CCS3)cc1	TDP1 cell noCPT inconclusive (no result: TDP1 block)
O=C(NCc1ccc2c(c1)OCO2)C1CC(=O)N(C2CCCCCCC2)C1 (stereo not given)	none
COc1ccccc1Cc1c(-c2ccco2)nc2c(C)cc(Br)cn12	DT40 TDP1 CPT 2.9µM, TDP1 cell noCPT 5.8µM (no result: RORg inh, TDP1 block, VP16 counter)
O=C1c2ccccc2NC(c2ccccc2O)N1Cc1ccco1 (stereo not given)	DT40 TDP1 CPT inconclusive, TDP1 cell noCPT 15.8µM (no result: RORg inh, VP16 counter)
CN(C)[C@H]1N(C(=O)c2ccc(Br)cc2)N=C2c3ccccc3S(=O)(=O)N21	none
Cc1ccc(-c2nc(CS(=O)CC(=O)N3CCN(c4ccc(F)cc4)CC3)c(C)o2)cc1 (stereo not given)	DT40 TDP1 CPT inconclusive, TDP1 cell noCPT 15µM
CC(=O)O[C@@H]1[C@@H](O)CN[C@@H]1Cc1ccccc1	RORg inh 0.5µM, VP16 counter 0.28µM (no result: DT40 TDP1 CPT, TDP1 cell noCPT)
CCCN1C(=O)c2ccccc2NC1c1ccc(OC)c(COc2ccc([N+](=O)[O-])c(C)c2)c1 (stereo not given)	DT40 TDP1 CPT inconclusive, TDP1 cell noCPT 18µM (no result: RORg inh, VP16 counter)
COC(=O)C1CCN(C(=O)COC(=O)CNS(=O)(=O)c2ccc(SC)c([N+](=O)[O-])c2)CC1	TDP1 block 35µM (no result: RORg inh, VP16 counter)
Cc1cc(C)c(C(O)c2ncc(-c3ccccc3C)[nH]2)c(C)c1 (stereo not given)	none (no result: RORg inh, TDP1 block, VP16 counter)
O=C(CCc1ccccc1)NC(=S)Nc1ccccc1Br	RORg inh 3.5µM, DT40 TDP1 CPT inconclusive, VP16 counter inconclusive, TDP1 cell noCPT inconclusive
CC(C)[C@H](NC(=O)OCc1ccccc1)C(=O)OCC(=O)NC1CCCCC1	none
CCOC(=O)C1(CCOC)CCN(C(C)CCc2ccc(OC)cc2)CC1 (stereo not given)	TDP1 cell noCPT inconclusive
CC(=O)OCc1ccco1	none (no result: DT40 TDP1 CPT, TDP1 cell noCPT)
COc1ccc(-c2noc(C3CCCN(C(=O)CCc4ccccc4)C3)n2)cc1 (stereo not given)	RORg inh inconclusive, DT40 TDP1 CPT 18µM, TDP1 cell noCPT inconclusive
O=C(c1ccc2c(c1)OCO2)N1CCc2ccccc2C1	DT40 TDP1 CPT inconclusive, TDP1 cell noCPT inconclusive
CCCCN(Cc1cc2ccccc2[nH]c1=O)S(=O)(=O)c1ccc(C)cc1	DT40 TDP1 CPT inconclusive, TDP1 cell noCPT 23.1µM (no result: TDP1 block)
COc1cccc(-c2ccc(C#N)c(OC(=O)c3c(Cl)cccc3Cl)n2)c1	none
OC(CNC1CCCC1)COc1ccccc1Br (stereo not given)	TDP1 cell noCPT inconclusive (no result: TDP1 block)
CC1(c2nnnn2-c2ccc3c(c2)OCCO3)CCC(=O)N1CCc1ccc(O)cc1 (stereo not given)	none (no result: RORg inh, TDP1 block, VP16 counter)
CC(C)Oc1ccc(CNC(=O)c2ccc3c(c2)N(Cc2ccc(F)cc2)CCS3)cc1	DT40 TDP1 CPT 10µM, TDP1 cell noCPT 7.3µM (no result: RORg inh, VP16 counter)
O=C(N/N=C/c1cn(Cc2ccccc2)c2ccccc12)c1cc(O)cc(O)c1	none
CCc1cc(C(=O)NCC(c2cccs2)N2CCOCC2)sc1C (stereo not given)	DT40 TDP1 CPT inconclusive, TDP1 cell noCPT 23.1µM (no result: RORg inh, VP16 counter)
CN1CCN(C(c2ccccc2)c2ccccc2)CC1	DT40 TDP1 CPT inconclusive, VP16 counter inconclusive, TDP1 cell noCPT inconclusive
CC12CCC(=O)N1C(C(=O)NCCc1ccc(F)cc1)CS2 (stereo not given)	none (no result: RORg inh, TDP1 block, VP16 counter)
Cc1oc(CSCC2CCCO2)cc1C(=O)O (stereo not given)	RORg inh inconclusive
Cc1ccccc1S(=O)Cc1ccc(C(=O)N2CCN(c3cccc(C)c3C)CC2)o1 (stereo not given)	DT40 TDP1 CPT 0.65µM, TDP1 cell noCPT 0.82µM (no result: RORg inh, VP16 counter)
